# According to PubChem BioAssay:
# A number with no mark means an inactive call. Active and inactive are the calls of the source.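 The calls were made as follows: active = efflux inhibition above 0.42, the validation set average plus 4 SD; inconclusive = no clear call, values can overlap the other calls; inactive = the rest.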
# Assay: Nile Red efflux blockade in pump-expressing yeast – validation compound set, multiplex, phenotypic, pilot screen (AID 588506);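 also: Nile Red retained in cells so higher fluorescence means more efflux inhibition; 0 = negative control wells and 1 = enniatin B 25 µM full block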
# Settings: S. cerevisiae pump-expressing triplex, Nile Red efflux flow cytometry; at 10 µM; active compounds read high; the pumps come from Candida albicans
row,SMILES,efflux inhibition (fraction of control)
1,N/C(=N/OS(=O)(=O)c1ccc([N+](=O)[O-])cc1)c1ccncc1,-0.08
2,CCSc1nc(O)c(C2OC(=O)c3c2ccc(OC)c3OC)c(=O)n1CC (stereo not given),0.12
3,COc1cc2ccc(=O)oc2c(O)c1OCC=C(C)C,0.05
4,CC(=O)N1CC23C=CC(CC2CC12CCCCCC2)O3 (stereo not given),-0.09
5,CC(=O)c1cn(C)c(=O)[nH]c1=O,-0.24
6,CC(=O)Oc1ccc(C2OC(=O)c3ccccc3N2C(C)=O)cc1 (stereo not given),0.03
7,O=C1c2ccccc2C(=O)C1c1ccccc1,0
8,O=c1[nH]cnc2c1ncn2[C@@H]1O[C@H](CO)[C@@H](O)[C@H]1O,0.12
9,Nc1ccc2[nH]ncc2c1,0.73 (active)
10,CCN(CC)CCN1C(=O)C(=O)/C(=C(/O)c2c(C)[nH]c(C(=O)OC)c2C)C1c1cccnc1 (stereo not given),0.05
11,Cc1ccc2c(c1)c1c(n2C)C(=O)CCC1,0.41
12,COc1ccc(N2C(=O)C3CCCN3C2=O)cc1 (stereo not given),0.12
13,COc1cccc(OC2OC3COC(C)(C)OC3C(O)C2NC(C)=O)c1 (stereo not given),0.1
14,CC[N+](C)(C)Cc1ccccc1Br,0
15,C[C@H](NC(=O)Nc1ccccc1F)C(=O)O,-0.24
16,COc1cc(NC(=O)N[C@@H](Cc2ccccc2)C(=O)O)cc(OC)c1,-0.09
17,CN(C)CCOc1ccccc1Cc1ccccc1,-0.13
18,CCc1cn([C@H]2C[C@H](O)[C@@H](CO)O2)c(=O)[nH]c1=O,-0.42
19,COc1ccc(CCn2c(C)cc3c(c2=O)C(c2ccncc2)C(C#N)=C(N)O3)cc1OC (stereo not given),-0.13
20,CC(C)(C)C(=O)NC(=S)Nc1sc2c(c1C(N)=O)CCC2,-0.24

row,SMILES,efflux inhibition (fraction of control)
1,Cc1cc(C(=O)NC(CC(C)C)C(=O)O)cc(C)c1[N+](=O)[O-] (stereo not given),-0.12
2,CCS(=O)(=O)Nc1cc(OC)c(OC)cc1Cc1nccc2cc(OC)c(OC)cc12,0.08
3,CCn1c(O)c(/C=C2\C=Nc3ccccc32)sc1=O,-0.44
4,O=C(C1CCCCC1)N1CC(=O)N2CCc3ccccc3C2C1 (stereo not given),0
5,CCn1cc(C(=O)O)c(=O)c2cc(F)c(N3CCNCC3)cc21,0
6,COc1cccc(N2CC34C=CC(O3)C(C(=O)O)C4C2=O)c1 (stereo not given),0.08
7,CC(=O)NCCCC(=O)NC(CCC(=O)OCc1ccccc1)C(=O)OCc1ccccc1 (stereo not given),0.4
8,Cn1cc(CN(CCO)Cc2cccs2)c(-c2cccc(Cl)c2)n1,-0.06
9,COc1ccc(C(=O)NC(=O)NC2(C(Cl)(Cl)Cl)OCCO2)cc1,0.12
10,CC(=O)c1c(C)[nH]c(C(=O)OCc2ccccc2)c1C,-0.25
11,C=CCN1C(=O)c2oc3ccccc3c(=O)c2C1c1ccc(O)c(OC)c1 (stereo not given),0.37
12,CC(=O)CCc1oc2ccccc2c1-c1ccccc1,0.12
13,COc1cc(OC)c(C(=O)CCCN2CCCC2)c(OC)c1,0.19
14,CC(=O)OCC(=O)[C@@]1(OC(C)=O)[C@@H](C)C[C@H]2[C@@H]3C[C@H](F)C4=CC(=O)C=C[C@]4(C)[C@@]3(F)[C@@H](O)C[C@@]21C,-0.015
15,Cc1nnc(SCC(=O)N2CCCC(C(=O)c3ccc(Cl)cc3)C2)o1 (stereo not given),0.3
16,Fc1cc(F)cc(NC(=S)NCCCN2CCOCC2)c1,-0.13
17,COc1ccccc1C1(CC(=O)N2CCCCC2)CCOC(C(C)C)C1 (stereo not given),0.33
18,CCCCC[C@H](O)/C=C/[C@@H]1[C@@H](C/C=C\CCCC(=O)O)[C@H]2CO[C@@H]1C2,0.08
19,CCC(=O)c1ccc(O)cc1,-0.14
20,Cn1c2[n+](c3ccc(Cl)cc3c1=O)Cc1ccccc1-2,0.21
